Measurements taken from the supplement of paper PMC8007513.
Where a name gives a salt, the structure may show the parent alone. ± gives the standard error. In all, about 1,300 compounds went through this assay and about 130 (10%) showed an effect of 50% or more. The entries come from a sample that favours strong results as a whole.

Tested on: Trichoderma virens ATCC 9645
Assay: growth yield (OD600) with compound + IPBC relative to untreated control; higher = less growth inhibition
Conditions: compound concentration: 100 uM, IPBC concentration: 200 ng/ml
Outline: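 Spores of Trichoderma virens ATCC 9645, taken from potato dextrose agar plates grown for 7 days, were suspended at 15,000 spores ml^−1 in potato dextrose broth. In 96-well plates, 100 μl aliquots held library compounds at 100 μM final, either alone or together with a biocide at 200 ng ml^−1, and were grown at 30 °C. A BioTek EL800 read OD600 at 40 h and 72 h. Growth values are given relative to the control lacking both agents and are means of duplicate screens.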

| SMILES | growth yield (40 h) [%] | growth yield (72 h) [%] |
| --- | --- | --- |
| CN(C/C=C/C#CC(C)(C)C)Cc1cccc2ccccc12 [Terbinafine] + CCCCNC(=O)OCC#CI [3-iodo-2-propynyl butylcarbamate (IPBC)] | 3.18 ± 0.64 | 2.94 ± 0.42 |
| CCNCC(O)c1cccc(O)c1 (stereo not drawn) [Etilefrine hydrochloride] + CCCCNC(=O)OCC#CI [3-iodo-2-propynyl butylcarbamate (IPBC)] | 96.9 ± 3.5 | 98.1 ± 2.4 |
| Cc1cccc(Nc2ccncc2S(=O)(=O)NC(=O)NC(C)C)c1 [Torsemide] + CCCCNC(=O)OCC#CI [3-iodo-2-propynyl butylcarbamate (IPBC)] | 95.3 | 114 ± 17 |
| COc1ccc([C@@H]2CC(=O)c3c(O)cc(O[C@@H]4O[C@H](CO[C@@H]5O[C@@H](C)[C@H](O)[C@@H](O)[C@H]5O)[C@@H](O)[C@H](O)[C@H]4O)cc3O2)cc1O [Hesperidin] + CCCCNC(=O)OCC#CI [3-iodo-2-propynyl butylcarbamate (IPBC)] | 86.41 ± 0.64 | 92.6 ± 2.2 |
| CN(C/C=C/c1ccccc1)Cc1cccc2ccccc12 [Naftifine hydrochloride] + CCCCNC(=O)OCC#CI [3-iodo-2-propynyl butylcarbamate (IPBC)] | 13.2 ± 3 | 50 ± 2.2 |
| O=c1[nH]c2ccccc2n1CCCN1CCC(n2c(=O)[nH]c3cc(Cl)ccc32)CC1 [Domperidone] + CCCCNC(=O)OCC#CI [3-iodo-2-propynyl butylcarbamate (IPBC)] | 63.5 ± 2.9 | 91.8 ± 2.4 |
| CCOc1cc(CC(=O)N[C@@H](CC(C)C)c2ccccc2N2CCCCC2)ccc1C(=O)O [Repaglinide] + CCCCNC(=O)OCC#CI [3-iodo-2-propynyl butylcarbamate (IPBC)] | 104 ± 7.3 | 104 ± 4.8 |
| CC(Cc1cccc(C(F)(F)F)c1)NCCOC(=O)c1ccccc1 (stereo not drawn) [Benfluorex] + CCCCNC(=O)OCC#CI [3-iodo-2-propynyl butylcarbamate (IPBC)] | 56.4 ± 1.8 | 81.8 ± 1.5 |
| CCCc1cc(=O)[nH]c(=S)[nH]1 [Propylthiouracil] + CCCCNC(=O)OCC#CI [3-iodo-2-propynyl butylcarbamate (IPBC)] | 90.1 ± 11 | 93 ± 6.4 |
| CN1CCN(C(c2ccccc2)c2ccc(Cl)cc2)CC1 (stereo not drawn) [Chlorcyclizine hydrochloride] + CCCCNC(=O)OCC#CI [3-iodo-2-propynyl butylcarbamate (IPBC)] | 76.9 ± 1.6 | 91.6 ± 2.6 |
| CC(=O)Nc1ccc(O)cc1 [Acetaminophen] + CCCCNC(=O)OCC#CI [3-iodo-2-propynyl butylcarbamate (IPBC)] | 105 ± 20 | 103 ± 14 |
| C[C@]12CC[C@@H]3c4ccc(OS(=O)(=O)O)cc4CC[C@H]3[C@@H]1CCC2=O [Estropipate] + CCCCNC(=O)OCC#CI [3-iodo-2-propynyl butylcarbamate (IPBC)] | 87 ± 1.6 | 89.7 ± 2 |
| C=C1C[C@@H]2[C@H](CC[C@]3(C)C(=O)CC[C@@H]23)[C@@]2(C)C=CC(=O)C=C12 [Exemestane] + CCCCNC(=O)OCC#CI [3-iodo-2-propynyl butylcarbamate (IPBC)] | 63.5 ± 0.64 | 77.6 ± 1.5 |
| O=C(NCNC(=O)NC1C(=O)NC(=O)N1CO)NC1C(=O)NC(=O)N1CO (stereo not drawn) [Imidurea] + CCCCNC(=O)OCC#CI [3-iodo-2-propynyl butylcarbamate (IPBC)] | 89 ± 7 | 92.5 ± 5.5 |
| O=C(O)c1cn(-c2ccc(F)cc2)c2cc(N3CCNCC3)c(F)cc2c1=O [Sarafloxacin] + CCCCNC(=O)OCC#CI [3-iodo-2-propynyl butylcarbamate (IPBC)] | 81.2 ± 6.8 | 98.2 ± 5.5 |
| O=C([O-])c1ccccc1-c1c2cc(Br)c(=O)cc-2oc2[c]([Hg+])c([O-])c(Br)cc12.[Na+].[Na+].[OH-] [Merbromin] + CCCCNC(=O)OCC#CI [3-iodo-2-propynyl butylcarbamate (IPBC)] | 5.4 ± 0.64 | 3.99 ± 0.21 |
| O=C(Nc1ccccc1)OCC(CN1CCCCC1)OC(=O)Nc1ccccc1 (stereo not drawn) [Diperodon hydrochloride] + CCCCNC(=O)OCC#CI [3-iodo-2-propynyl butylcarbamate (IPBC)] | 77.4 ± 4.3 | 96.9 ± 1.7 |
| O=C(O)CCCC[C@@H]1SC[C@@H]2NC(=O)N[C@@H]21 [Biotin] + CCCCNC(=O)OCC#CI [3-iodo-2-propynyl butylcarbamate (IPBC)] | 85.3 ± 3.3 | 91.03 ± 0.84 |
| CNCCc1ccccn1 [Betahistine mesylate] + CCCCNC(=O)OCC#CI [3-iodo-2-propynyl butylcarbamate (IPBC)] | 88 ± 8.3 | 92 ± 5.6 |
| CCCCCCNC(=O)n1cc(F)c(=O)[nH]c1=O [Carmofur] + CCCCNC(=O)OCC#CI [3-iodo-2-propynyl butylcarbamate (IPBC)] | 21.9 ± 0.95 | 31.4 ± 0.32 |

| SMILES | growth yield (40 h) [%] | growth yield (72 h) [%] |
| --- | --- | --- |
| CC[C@@]1([C@@H]2O[C@@H]([C@H]3O[C@@](O)(CO)[C@H](C)C[C@@H]3C)C[C@@H]2C)CC[C@H]([C@]2(C)CC[C@]3(C[C@H](O)[C@@H](C)[C@@H]([C@@H](C)[C@@H](OC)[C@H](C)C(=O)O)O3)O2)O1 [Monensin sodium salt] + CCCCNC(=O)OCC#CI [3-iodo-2-propynyl butylcarbamate (IPBC)] | 79.4 ± 9.8 | 89.6 ± 9.2 |
| CC(C)[N+](C)(CCOC(=O)C1c2ccccc2Oc2ccccc21)C(C)C [Propantheline bromide] + CCCCNC(=O)OCC#CI [3-iodo-2-propynyl butylcarbamate (IPBC)] | 78.8 ± 3.2 | 89.1 ± 3.6 |
| C#CCN(C)Cc1ccccc1 [Pargyline hydrochloride] + CCCCNC(=O)OCC#CI [3-iodo-2-propynyl butylcarbamate (IPBC)] | 89.3 ± 4.5 | 95.5 ± 2.4 |
| CCC1(c2cccc(O)c2)CCCCN(C)C1 (stereo not drawn) [Meptazinol hydrochloride] + CCCCNC(=O)OCC#CI [3-iodo-2-propynyl butylcarbamate (IPBC)] | 89.7 ± 3.6 | 92.5 ± 2.7 |
| CN(C)CCCOc1nn(Cc2ccccc2)c2ccccc12 [Benzydamine hydrochloride] + CCCCNC(=O)OCC#CI [3-iodo-2-propynyl butylcarbamate (IPBC)] | 65.8 ± 2.2 | 88.4 ± 2.2 |
| CCN1CCCC(OC(=O)C(c2ccccc2)c2ccccc2)C1 (stereo not drawn) [Piperidolate hydrochloride] + CCCCNC(=O)OCC#CI [3-iodo-2-propynyl butylcarbamate (IPBC)] | 85.5 ± 1.6 | 94.08 ± 0.73 |
| c1ccc2c(CC3=NCCN3)cccc2c1 [Naphazoline hydrochloride] + CCCCNC(=O)OCC#CI [3-iodo-2-propynyl butylcarbamate (IPBC)] | 87 ± 1.9 | 91.9 |
| CN(Cc1ccc(C(C)(C)C)cc1)Cc1cccc2ccccc12 [Butenafine Hydrochloride] + CCCCNC(=O)OCC#CI [3-iodo-2-propynyl butylcarbamate (IPBC)] | 4.13 | 2.73 |
| CNCC[C@@H](Oc1cccc2ccccc12)c1cccs1 [(R)-Duloxetine hydrochloride] + CCCCNC(=O)OCC#CI [3-iodo-2-propynyl butylcarbamate (IPBC)] | 61.6 ± 3.8 | 90.3 ± 0.1 |
| CC(=O)N[C@@H](CC(C)C)C(=O)O [N-Acetyl-L-leucine] + CCCCNC(=O)OCC#CI [3-iodo-2-propynyl butylcarbamate (IPBC)] | 86.57 ± 0.16 | 93.8 ± 2.3 |
| O=C1NCCN1CCN1CCC(c2cn(-c3ccc(F)cc3)c3ccc(Cl)cc23)CC1 [Sertindole] + CCCCNC(=O)OCC#CI [3-iodo-2-propynyl butylcarbamate (IPBC)] | 5.24 ± 0.79 | 3.46 ± 0.1 |
| Cc1cccc(CN2CCN(C(c3ccccc3)c3ccc(Cl)cc3)CC2)c1 (stereo not drawn) [Meclozine dihydrochloride] + CCCCNC(=O)OCC#CI [3-iodo-2-propynyl butylcarbamate (IPBC)] | 3.02 ± 1.1 | 3.78 ± 0.63 |
| CCCCN(CCCC)CCC(O)c1cc2c(Cl)cc(Cl)cc2c2cc(C(F)(F)F)ccc12 (stereo not drawn) [Halofantrine hydrochloride] + CCCCNC(=O)OCC#CI [3-iodo-2-propynyl butylcarbamate (IPBC)] | 13.8 ± 0.16 | 7.66 ± 1.1 |
| CN1CCCN(C(c2ccccc2)c2ccc(Cl)cc2)CC1 (stereo not drawn) [Homochlorcyclizine dihydrochloride] + CCCCNC(=O)OCC#CI [3-iodo-2-propynyl butylcarbamate (IPBC)] | 58.5 ± 2.2 | 89.9 ± 1.6 |
| OC(CCN1CCCCC1)(c1ccccc1)C1CCCCC1 (stereo not drawn) [Trihexyphenidyl-D,L Hydrochloride] + CCCCNC(=O)OCC#CI [3-iodo-2-propynyl butylcarbamate (IPBC)] | 101 ± 16 | 102 ± 8.6 |
| CC(C(=O)O)c1ccc(C(=O)c2ccccc2)s1 (stereo not drawn) [Tiaprofenic acid] + CCCCNC(=O)OCC#CI [3-iodo-2-propynyl butylcarbamate (IPBC)] | 77.83 ± 0.32 | 83.38 ± 0.32 |
| CC(=O)OCC(=O)[C@@]1(O)CC[C@H]2[C@@H]3CCC4=CC(=O)C=C[C@]4(C)[C@@]3(F)[C@@H](O)C[C@@]21C [Isoflupredone acetate] + CCCCNC(=O)OCC#CI [3-iodo-2-propynyl butylcarbamate (IPBC)] | 87.8 ± 2.1 | 91.7 ± 1.1 |
| COC(=O)Nc1nc2cc(C(=O)c3cccs3)ccc2[nH]1 [Nocodazole] + CCCCNC(=O)OCC#CI [3-iodo-2-propynyl butylcarbamate (IPBC)] | 107 ± 2.9 | 109 ± 1.1 |
| C[C@@H](O[C@H]1OCCN(Cc2n[nH]c(=O)[nH]2)[C@H]1c1ccc(F)cc1)c1cc(C(F)(F)F)cc(C(F)(F)F)c1 [Aprepitant] + CCCCNC(=O)OCC#CI [3-iodo-2-propynyl butylcarbamate (IPBC)] | 113 ± 12 | 104 ± 8.8 |
